Laboratory results taken from PubChem BioAssay (NCATS).
Unmarked numbers belong to inactive results. Records with an inconclusive call do not appear. Calls of active or inactive are those of the source. Unless noted, calls follow the shape of the dose curve; as a rule, active = well fitted curve in either direction with a large enough effect (not every such curve was filed as active); inconclusive = small, poorly fitted or top-dose-only effect, or another doubt; inactive = flat fitted curve, though single readings scatter.

What was measured:
[1] = molecular target: Lysosomal acid glucosylceramidase (Homo sapiens) (UniProt P04062); assay: Glucocerebrosidase-p2 (AID 348; in the data active = potency below about 10 µM; also: potency is read from the fitted curve at half-maximal effect); details: purified GBA, blue fluorogenic substrate, 40 min
Sequence of Lysosomal acid glucosylceramidase (Homo sapiens) (P04062 whole entry, looked up): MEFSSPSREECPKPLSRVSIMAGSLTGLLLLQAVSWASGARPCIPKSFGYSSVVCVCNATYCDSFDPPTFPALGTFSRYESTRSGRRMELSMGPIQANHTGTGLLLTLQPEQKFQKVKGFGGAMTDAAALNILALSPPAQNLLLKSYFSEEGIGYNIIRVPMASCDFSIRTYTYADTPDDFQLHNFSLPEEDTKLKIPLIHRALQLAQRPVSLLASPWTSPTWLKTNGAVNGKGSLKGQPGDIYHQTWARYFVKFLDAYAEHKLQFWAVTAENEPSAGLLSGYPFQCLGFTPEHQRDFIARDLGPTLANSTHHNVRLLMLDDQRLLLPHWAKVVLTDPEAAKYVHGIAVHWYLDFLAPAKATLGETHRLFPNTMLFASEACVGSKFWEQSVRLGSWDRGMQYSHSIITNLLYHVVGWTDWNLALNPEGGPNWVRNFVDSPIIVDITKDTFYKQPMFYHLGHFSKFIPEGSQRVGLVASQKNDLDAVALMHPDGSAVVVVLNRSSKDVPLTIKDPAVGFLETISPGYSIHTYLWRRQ
In short: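 Compounds titrated from 0.6 nM upwards against 0.2 nM enzyme in pH 5.9 citric acid/KH2PO4, taurocholate, tween-20; blue fluorogenic substrate 80 uM, 40 min room temperature, stopped and read Ex 365/Em 440 for AC50.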

[2] = AP1 Signaling Pathway (AID 357); details: ME-180 AP-1-bla reporter, EGF-induced, beta-lactamase ratio, 5 h; at 7.69 µM (top of the series) unless noted;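 also: ME-180 reporter cells stimulated with EGF at its EC50 level; % is scaled to controls: 0 for no effect and ±100 for the full control effect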
In short: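 Modulation of EGF-driven AP-1 transcription was assessed with a beta-lactamase reporter in ME-180 cells. Compound and EC50 EGF were co-incubated 5 hours at 37 °C before 2.5-hour CCF4 loading at room temperature and dual-emission reading.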

[3] = NFAT Signaling Pathway (AID 444); details: Jurkat NFAT-bla M1, carbachol, beta-lactamase ratio, 5 h; at 7.69 µM (top of the series) unless noted;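 also: carbachol stimulus at about its EC50 of 1 µM final; % is scaled to controls: 0 for no effect and ±100 for the full control effect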
In short: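 Read-out: CCF4 FRET ratio (460 nm/530 nm) after 1 h RT dye loading, used for %activity and AC50 from titration series. Cells: Jurkat NFAT-β-lactamase/M1 line, treated with compound plus 1 uM carbachol for 5 h, 37 °C.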

[4] = Stat Signaling Pathway (AID 446); details: ME-180 SIE beta-lactamase reporter, IL-6 stimulated, 5 h; at 7.69 µM (top of the series) unless noted;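 also: ME-180 cervical cancer cells given 40 pM IL-6 alongside compound; SIE-controlled beta-lactamase reporter measured as 460/530 nm FRET emission ratio; % is scaled to controls: 0 for no effect and ±100 for the full control effect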
In short: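 ME-180 SIE-bla cells; overnight plating; cpd + IL-6 40 pM, 5 h, 37 C; LiveBLAzer 2.5 h RT; 460/530 nm emission ratio. Normalized to 300 pM IL-6 and 125 nM JAK inhibitor controls.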

[5] = molecular target: Glucocorticoid receptor (Homo sapiens) (UniProt P04150); assay: GR-GFP Redistribution (AID 450;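 active = compounds whose dose series gives a full or clear partial fitted curve of increased nuclear translocation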; also: potency is read from the fitted curve at half-maximal effect); details: U2OS GR-GFP nuclear translocation, laser cytometry, 2 h
Sequence of Glucocorticoid receptor (Homo sapiens) (P04150 whole entry, looked up, the tested form may be a part): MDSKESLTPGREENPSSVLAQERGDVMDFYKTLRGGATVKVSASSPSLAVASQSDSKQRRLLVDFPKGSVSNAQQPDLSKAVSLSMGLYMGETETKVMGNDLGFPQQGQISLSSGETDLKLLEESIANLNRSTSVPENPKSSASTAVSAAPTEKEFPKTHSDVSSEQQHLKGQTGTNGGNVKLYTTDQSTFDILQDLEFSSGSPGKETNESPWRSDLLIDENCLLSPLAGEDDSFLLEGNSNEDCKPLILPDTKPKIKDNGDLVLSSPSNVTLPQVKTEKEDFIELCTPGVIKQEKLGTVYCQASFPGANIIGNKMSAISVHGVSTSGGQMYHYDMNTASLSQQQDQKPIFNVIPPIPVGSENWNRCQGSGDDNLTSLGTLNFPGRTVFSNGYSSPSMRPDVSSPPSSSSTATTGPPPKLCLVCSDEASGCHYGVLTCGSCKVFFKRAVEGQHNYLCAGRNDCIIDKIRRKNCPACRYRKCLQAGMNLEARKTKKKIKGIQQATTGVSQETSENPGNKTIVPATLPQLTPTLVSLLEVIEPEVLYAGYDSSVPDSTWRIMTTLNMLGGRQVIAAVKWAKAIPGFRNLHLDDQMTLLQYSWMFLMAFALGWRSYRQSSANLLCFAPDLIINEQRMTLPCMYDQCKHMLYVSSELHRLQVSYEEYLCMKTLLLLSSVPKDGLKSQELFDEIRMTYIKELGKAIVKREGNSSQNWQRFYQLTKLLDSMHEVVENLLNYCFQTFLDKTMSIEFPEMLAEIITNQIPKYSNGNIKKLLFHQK

[6] = molecular target: Glucocorticoid receptor (Homo sapiens) (UniProt P04150); assay: GR-EFC Redistribution (AID 451; calls by dose curve; also: potency is read from the fitted curve at half-maximal effect); details: CHO-K1 GR-EFC translocation, beta-gal luminescence, 2 h
In short: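 Translocation of GR-ED fusion to nuclear EA restores b-gal, read by luminescence after 1 h room-temperature detection. Engineered CHO-K1 biosensor cells, 1,000/well, exposed 2 h at 37 C to titrations up to 46 uM final.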

[7] = molecular target: Mitogen-activated protein kinase 10 (Mus musculus) (UniProt Q61831); assay: JNK3 AlphaScreen Assay (AID 530); details: JNK3 lysate, c-Jun phosphorylation; series mostly up to 11.4 µM;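 also: kinase came from lysate of stimulated human HepG2 cells; signal reports phosphorylation of biotinylated GST-cJun 1-79 at Ser73 with 10 µM ATP; % is scaled to controls: 0 for no effect and ±100 for the full control effect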
In short: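 Compound titrations were preincubated 15 minutes at room temperature with substrate, antibody and pre-activated JNK3-containing HepG2 lysate. Reactions were started with 10 uM ATP and stopped with EDTA-containing bead buffer for AlphaScreen detection.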

[8] = molecular target: 3',5'-cyclic-AMP phosphodiesterase 4B (Homo sapiens) (UniProt Q07343); assay: qHTS Assay for Inhibitors of PDE-IV (AID 607; active = well fitted activation curve with a large enough effect in the main read-out, with a control signal flat, not every such curve was filed as active; also: % of control where 0% means no effect); details: HEK293 ACTOne CNG channel cells, membrane potential fluorescence; series mostly up to 22.9 µM
Sequence of 3',5'-cyclic-AMP phosphodiesterase 4B (Homo sapiens) (Q07343 whole entry, looked up): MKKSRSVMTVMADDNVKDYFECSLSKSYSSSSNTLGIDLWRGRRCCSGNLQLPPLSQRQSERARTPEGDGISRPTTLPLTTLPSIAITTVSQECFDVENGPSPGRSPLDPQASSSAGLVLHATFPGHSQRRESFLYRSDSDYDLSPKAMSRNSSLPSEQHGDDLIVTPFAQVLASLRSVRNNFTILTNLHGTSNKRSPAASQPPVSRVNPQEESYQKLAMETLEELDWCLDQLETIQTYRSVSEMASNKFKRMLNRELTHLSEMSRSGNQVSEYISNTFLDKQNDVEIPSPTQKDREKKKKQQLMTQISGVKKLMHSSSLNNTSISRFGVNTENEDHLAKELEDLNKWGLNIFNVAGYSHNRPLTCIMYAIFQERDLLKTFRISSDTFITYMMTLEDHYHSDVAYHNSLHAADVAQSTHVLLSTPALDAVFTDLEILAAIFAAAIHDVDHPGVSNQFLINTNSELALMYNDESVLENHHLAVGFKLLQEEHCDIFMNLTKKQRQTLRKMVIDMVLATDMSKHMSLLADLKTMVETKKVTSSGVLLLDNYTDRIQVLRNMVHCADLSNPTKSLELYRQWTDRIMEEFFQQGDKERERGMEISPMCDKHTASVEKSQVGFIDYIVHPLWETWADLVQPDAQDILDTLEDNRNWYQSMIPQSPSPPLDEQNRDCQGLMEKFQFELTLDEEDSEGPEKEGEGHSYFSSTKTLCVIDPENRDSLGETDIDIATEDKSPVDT
In short: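 ACTOne HEK293 cells carry a modified cAMP-gated CNG channel and express endogenous PDE4; plated 1000 cells/well, compounds up to 22.9 uM final. Membrane-potential dye fluorescence (ex 535/em 590) was read; parental cells received 10 uM forskolin + 100 uM RO 20-1724.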

[9] = molecular target: Cytochrome P450 3A4 (Homo sapiens) (UniProt P08684); assay: qHTS Assay for Activators of Cytochrome P450 3A4 (AID 885; active = well fitted curve in the direction sought with a large enough effect; an effect the other way counts as inactive or inconclusive; also: nearly all actives have a fitted effect of over 65% in size); details: recombinant CYP3A4, Luciferin-PPXE luminescence, 60 min; series mostly up to 11.4 µM
Sequence of Cytochrome P450 3A4 (Homo sapiens) (P08684 whole entry, looked up): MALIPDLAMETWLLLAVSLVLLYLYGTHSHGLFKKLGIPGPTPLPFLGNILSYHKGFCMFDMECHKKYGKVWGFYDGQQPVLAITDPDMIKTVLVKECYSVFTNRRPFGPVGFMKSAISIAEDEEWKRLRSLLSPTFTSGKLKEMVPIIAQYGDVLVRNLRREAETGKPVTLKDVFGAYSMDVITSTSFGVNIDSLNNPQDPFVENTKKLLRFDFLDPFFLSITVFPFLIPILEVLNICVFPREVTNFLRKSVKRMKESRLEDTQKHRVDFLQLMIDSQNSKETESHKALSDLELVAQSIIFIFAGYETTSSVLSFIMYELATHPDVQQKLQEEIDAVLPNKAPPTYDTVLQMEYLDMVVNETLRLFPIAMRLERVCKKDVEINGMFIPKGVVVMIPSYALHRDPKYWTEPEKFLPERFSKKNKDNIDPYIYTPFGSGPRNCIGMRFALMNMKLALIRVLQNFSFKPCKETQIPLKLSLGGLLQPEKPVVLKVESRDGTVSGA
In short: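 20nM CYP3A4 + 25uM Luciferin-PPXE (=KM), 200mM KPO4; cpd 10 min RT; NADPH regen, 60 min RT; stop w/ detection buffer, 20 min; luminescence. Normalized to 57 uM ketoconazole.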

[10] = molecular target: Cytochrome P450 2C19 (Homo sapiens) (UniProt P33261); assay: qHTS Assay for Inhibitors and Substrates of Cytochrome P450 2C19 (AID 899; active = well fitted curve in the direction sought with a large enough effect; an effect the other way counts as inactive or inconclusive; also: nearly all actives have a fitted effect of over 60% in size; also: potency is read from the fitted curve at half-maximal effect); details: recombinant CYP2C19, luciferin-H EGE luminescence; series mostly up to 11.4 µM
Sequence of Cytochrome P450 2C19 (Homo sapiens) (P33261 whole entry, looked up): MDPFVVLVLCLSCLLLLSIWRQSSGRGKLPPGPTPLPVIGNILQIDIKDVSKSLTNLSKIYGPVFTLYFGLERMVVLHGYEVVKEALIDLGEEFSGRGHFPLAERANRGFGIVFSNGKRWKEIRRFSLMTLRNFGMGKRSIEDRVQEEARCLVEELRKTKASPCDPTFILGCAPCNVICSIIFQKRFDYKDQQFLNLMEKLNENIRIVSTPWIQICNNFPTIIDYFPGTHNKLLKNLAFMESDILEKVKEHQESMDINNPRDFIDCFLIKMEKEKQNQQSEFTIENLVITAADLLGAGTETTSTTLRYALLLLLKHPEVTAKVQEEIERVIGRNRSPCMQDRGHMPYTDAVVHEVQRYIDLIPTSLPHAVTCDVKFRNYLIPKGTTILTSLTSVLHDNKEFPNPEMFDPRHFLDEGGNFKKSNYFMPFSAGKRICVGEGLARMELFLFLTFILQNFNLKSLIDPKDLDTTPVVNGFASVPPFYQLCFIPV
In short: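 Reactions contain 5nM enzyme, 10uM Luciferin-H EGE (KM) and 50mM KPO4; compound preincubates 10 min at 37C, NADPH regeneration starts turnover for 60 min. Luminescence after detection reagent gives activity.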

[11] = molecular target: Cytochrome P450 3A4 (Homo sapiens) (UniProt P08684); assay: qHTS Assay for Inhibitors and Substrates of Cytochrome P450 3A4 (AID 884; active = well fitted curve in the direction sought with a large enough effect; an effect the other way counts as inactive or inconclusive; also: nearly all actives have a fitted effect of over 50% in size; also: potency is read from the fitted curve at half-maximal effect); details: recombinant CYP3A4, Luciferin-PPXE luminescence; series mostly up to 57.1 µM
In short: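 20 nM human CYP3A4 with 25 uM Luciferin-PPXE (at KM) in 200 mM KPO4, preincubated 10 min with compound; NADPH regeneration started a 60 min RT reaction. Luciferin detected by luminescence, normalized to 57 uM ketoconazole as full inhibition.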

[12] = molecular target: Cytochrome P450 2D6 (Homo sapiens) (UniProt P10635); assay: qHTS Assay for Inhibitors and Substrates of Cytochrome P450 2D6 (AID 891; active = well fitted curve in the direction sought with a large enough effect; an effect the other way counts as inactive or inconclusive; also: nearly all actives have a fitted effect of over 60% in size; also: potency is read from the fitted curve at half-maximal effect); details: recombinant CYP2D6, luciferin-ME EGE luminescence; series mostly up to 11.4 µM
Sequence of Cytochrome P450 2D6 (Homo sapiens) (P10635 whole entry, looked up): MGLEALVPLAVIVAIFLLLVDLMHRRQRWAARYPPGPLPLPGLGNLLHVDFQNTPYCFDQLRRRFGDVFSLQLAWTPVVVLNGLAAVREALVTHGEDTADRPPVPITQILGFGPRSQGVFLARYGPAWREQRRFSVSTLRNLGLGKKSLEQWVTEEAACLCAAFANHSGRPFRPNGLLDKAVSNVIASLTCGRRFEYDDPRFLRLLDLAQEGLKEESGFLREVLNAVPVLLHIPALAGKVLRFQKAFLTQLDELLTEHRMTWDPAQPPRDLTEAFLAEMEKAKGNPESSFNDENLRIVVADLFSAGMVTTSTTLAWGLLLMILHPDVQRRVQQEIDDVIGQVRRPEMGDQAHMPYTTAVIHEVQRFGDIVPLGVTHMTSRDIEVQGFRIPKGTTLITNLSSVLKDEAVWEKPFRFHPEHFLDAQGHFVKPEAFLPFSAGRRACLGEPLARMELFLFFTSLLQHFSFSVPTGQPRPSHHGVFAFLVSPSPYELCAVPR
In short: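 Human CYP2D6 (5 nM) with 30 uM Luciferin-ME EGE (at Km) in 100 mM KPO4, compound preincubated 10 min, then NADPH regeneration system for 60 min at room temperature. Luciferin read by luminescence; normalized to 1.43 uM quinidine.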

[13] = qHTS Assay for Identification of Small Molecule Agonists for Hypoxia Response Element Signaling Pathway (AID 914; active = well fitted activation curve with a large enough effect in the signal ratio, with a control signal flat, not every such curve was filed as active; the % refers to the signal ratio; also: % of control where 0% means no effect); details: ME-180 (cervical carcinoma) HRE-bla reporter, beta-lactamase ratio, CoCl2, 17 h; activation: active compounds read high
In short: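 Compounds in a titration series were added to ME-180 reporter cells alongside an EC50 level of CoCl2. After 17 hours, beta-lactamase activity was read as the 460nm/530nm emission ratio of CCF4, giving AC50 values.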

| Structure (SMILES) | Potency [1] [µM] | activity change, negative = inhibition [2] [%] | activity change, negative = inhibition [3] [%] | activity, negative = inhibition [4] [%] | Potency [5] [µM] | Potency [6] [µM] | Potency [7] | Potency [8] | Potency [9] | Potency [10] | Potency [11] | activity change, negative = inhibition [11] | Potency [12] | activation [13] [%] |
| --- | --- | --- | --- | --- | --- | --- | --- | --- | --- | --- | --- | --- | --- | --- |
| O=C(O)c1ccccc1-c1ccccc1C(=O)Nc1ccc2c(c1)[nH]c(=O)c1ccccc12 | > 11.4 | -4.06 | 1.08 | -25.4 | > 46 | > 9.22 | inactive | inactive | inactive |  |  |  |  |  |
| CC(=O)n1c(COS(C)(=O)=O)nc2ccccc21 | > 11.4 | -2.19 | 8.51 | -1.19 | > 46 | > 9.22 | inactive | inactive | inactive |  |  |  |  |  |
| NS(=O)(=O)c1nc(S(=O)(=O)O)c2[nH]cnc2n1 | > 11.4 | 7.59 | 2.24 | 2.49 | > 46 | > 9.22 | inactive | inactive |  | inactive |  |  |  |  |
| O=c1c(-c2ccccc2)nc2cnc(Oc3ccccc3)nc2n1C1CC1 | > 11.4 | -26.4 | 2.32 | -5.21 | > 9.22 | > 46 | inactive | inactive |  |  | inactive |  |  |  |
| COc1ccc(N(CC(=O)O)N=O)cc1 | > 11.4 | 1.5 | 11.2 | 2.83 | > 46 | > 9.22 | inactive | inactive |  | inactive |  |  |  |  |
| O=c1[nH]c(SCc2ccccc2[N+](=O)[O-])nc2nc[nH]c12 | > 11.4 | 9.58 | 13.2 | 10.1 | > 46 | > 9.22 | inactive | inactive | inactive |  |  | -21.6% [at 11.4 µM] |  |  |
| CC(C)(C)c1ccc(-c2nnc(SCc3ccc(Cl)cc3)n2-c2cccc(C(F)(F)F)c2)cc1 | > 11.4 | 5.08 | -23.1 | 3.24 | > 46 | > 9.22 | inactive | inactive | inactive |  |  |  |  |  |
| NNC(=O)CCSc1ccccc1 | > 11.4 | 7.31 | 10.9 | -4.96 | > 46 | > 9.22 | inactive | inactive | inactive | 3.98 µM (active) | 3.98 µM (active) |  |  |  |
| CC1(C)[C@@H]2CC[C@@]1(CS(=O)(=O)Nc1ccccc1)C(=O)C2 | > 11.4 | -11.4 | 4.16 | -7 | > 46 | > 9.22 | inactive | inactive |  | 2 µM (active) |  |  |  |  |
| S[C@@H]1CCCN(Cc2ccccc2)C1 | > 11.4 | 1.2 | -16.1 | 2.98 | > 46 | > 9.22 | inactive | inactive | inactive | 3.16 µM (active) |  |  | 0.794 µM (active) |  |
| Cn1c(=O)c(CCc2ccccc2)nc2cnc(N3CCNCC3)nc21 | > 11.4 | -6.16 | 8.46 | 11.7 | > 9.22 | > 46 | inactive | inactive | inactive |  |  |  |  |  |
| CN(C)Cc1c[nH]c2nc[nH]c(=O)c12 | > 11.4 | 1.16 | -5.56 | 1.72 | > 46 | > 9.22 | inactive | inactive |  |  |  |  | inactive |  |
| Cc1cc(=O)oc2cc(O)c(CN(C)CC(=O)O)cc12 | > 11.4 | 8.78 | 10.9 | -5.54 | > 46 | > 9.22 | inactive | inactive |  | inactive |  |  |  | 2.1 |
